Source: publication PMC7819943, “Rice protein-binding microarrays: a tool to detect cis-acting elements near promoter regions in rice”
In all, about 35,000 sequences were measured (“fluorescence intensity (a.u.)”: median about 10,000, highest 2% from about 52,000 on). Many of the other results were omitted from the sample, so the highest values are more common in it than they were.

target: T1, OsWOX13 (Oryza sativa, UniProt Q5QMM3 1-267); experiment: protein-binding microarray (RPBM); PBS, 2% BSA, 51.3 ng/ul salmon testes DNA, 50 uM zinc acetate, 200 nM TF, 25 C, 1 h; high values mean tight binding; details: protein: recombinant; tags: N-terminal polyhistidine and DsRed monomer fusion (pET32a); label: CyDye5-dUTP incorporated in the synthesized complementary strand; 3' TTTTT single-stranded linker to array surface; dsDNA, one strand shown
T1 sequence: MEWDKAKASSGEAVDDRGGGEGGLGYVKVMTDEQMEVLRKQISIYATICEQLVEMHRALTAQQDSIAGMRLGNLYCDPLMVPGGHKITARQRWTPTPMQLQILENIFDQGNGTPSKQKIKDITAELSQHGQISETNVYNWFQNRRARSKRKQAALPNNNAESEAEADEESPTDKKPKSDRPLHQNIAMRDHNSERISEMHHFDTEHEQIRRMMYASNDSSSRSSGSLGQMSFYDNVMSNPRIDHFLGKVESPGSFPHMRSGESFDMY
Procedure, shortened: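 The binding signal is fluorescence intensity per array feature (arbitrary units). Readings came from an Axon 4000B scanner after a washed, 2% BSA-blocked, double-stranded custom Agilent array had been incubated for 1 h at 25 °C with 200 nM protein and 50 µM zinc acetate. The protein was a Ni–NTA-purified transcription factor fused N-terminally to polyhistidine and DsRed, expressed in E. coli BL21-CodonPlus.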

Sequence | binding signal
TTGATTGACTAAACTGTCACGTCAGCGTCATATTGACGAACGGAGTCACCTAGTGCAG | 54900 fluorescence intensity (a.u.)
CTACTATCAATCGACCAATTCCAATCTCATCGTTACAGGACGGAGTCACCTAGTGCAG | 4190 fluorescence intensity (a.u.)
TCTGATTGCAATCATTCTTGAATTCTGATACATATTGGATCGGAGTCACCTAGTGCAG | 60300 fluorescence intensity (a.u.)
ACGGAATGAACACTAATTTACTTAATACATAGAACCACGGCGGAGTCACCTAGTGCAG | 19400 fluorescence intensity (a.u.)
GATCAATCATTTGCTGAGCTCGTGAATTCTGTCTGGTTCACGGAGTCACCTAGTGCAG | 24300 fluorescence intensity (a.u.)
ACATTAATGATTAGAGACTATATTGTCTCTAACTGTTGTACGGAGTCACCTAGTGCAG | 39900 fluorescence intensity (a.u.)
TTTAATTTTATGTTTTGATTTTAATCTATATCTCTTCTCTCGGAGTCACCTAGTGCAG | 22600 fluorescence intensity (a.u.)
CGACTGGATTGAAGCATTTTCTGCCTAGCTGTCTGTCTCTCGGAGTCACCTAGTGCAG | 10100 fluorescence intensity (a.u.)
GTGGATATCAATCTGTATATACTAGATCCCCACCCACCATCGGAGTCACCTAGTGCAG | 6630 fluorescence intensity (a.u.)
AGCTAATTTATGCATGCATGGATTCCGATGGAGGAGCTGTCGGAGTCACCTAGTGCAG | 19400 fluorescence intensity (a.u.)
GCCAAATTGACAGAGTTACCTCGCTATATAAGGCTGCCCACGGAGTCACCTAGTGCAG | 57600 fluorescence intensity (a.u.)
TTAATTAATTTCTCTAATGATTCTCAATCTTGTGTTCTTCCGGAGTCACCTAGTGCAG | 28300 fluorescence intensity (a.u.)
GCTTGACGACACCATTCGGATTGTTCCATCACTTCCATACCGGAGTCACCTAGTGCAG | 3540 fluorescence intensity (a.u.)
GAAGGATTGAGATATGATTGATTATTATATCATATACTCTCGGAGTCACCTAGTGCAG | 55000 fluorescence intensity (a.u.)
TGATTGGTAATCAATCAATTATTATCATATACTCGCACTGCGGAGTCACCTAGTGCAG | 62300 fluorescence intensity (a.u.)
AAAATTATATAATTATAATTTATTTTATTGCAACTTGATTCGGAGTCACCTAGTGCAG | 27000 fluorescence intensity (a.u.)
TCAGTATGTGATTGATTGAAAACTGAAATGGTAGACATACCGGAGTCACCTAGTGCAG | 53400 fluorescence intensity (a.u.)
CAGCTGTTCTAATGATTTGAGATATATCAAACTTGTCAAACGGAGTCACCTAGTGCAG | 3250 fluorescence intensity (a.u.)
GCAATTTGATTTGGCCTGTATATTATTATGTGCAGGGTTCCGGAGTCACCTAGTGCAG | 13800 fluorescence intensity (a.u.)
TGTATGATTTATGTATAATTAGAGATATACAATCATATAACGGAGTCACCTAGTGCAG | 16900 fluorescence intensity (a.u.)
TGTGAGTGATCAAATAATTGATCATAATTTTCTATCGATTCGGAGTCACCTAGTGCAG | 37500 fluorescence intensity (a.u.)
CGGATTAATTAGGCTTAATAAATTCATCTCGCAGTTTCCTCGGAGTCACCTAGTGCAG | 50800 fluorescence intensity (a.u.)
ACTAGTTAATCACGATTGATGGAAGCGGTTGATTGAATGACGGAGTCACCTAGTGCAG | 51400 fluorescence intensity (a.u.)

Sequence | binding signal
TTTAAGATGATCAGATTTCTAATTGCAGTTCACCTTAACTCGGAGTCACCTAGTGCAG | 7420 fluorescence intensity (a.u.)
CTATTGATTGTTGGCGAGCATGTTCTTATCCAGTTGACTTCGGAGTCACCTAGTGCAG | 33100 fluorescence intensity (a.u.)
ATCTGTAATTTATTTTATTATTAGTCTACGCTTAATACTTCGGAGTCACCTAGTGCAG | 22000 fluorescence intensity (a.u.)
GTAGTTCTTGATGTATTTCAATTAGAACCTTAATTTTCCACGGAGTCACCTAGTGCAG | 3390 fluorescence intensity (a.u.)
ATTAATTATTTATTTCTTATATTACAGATTTTCAGTATATCGGAGTCACCTAGTGCAG | 18600 fluorescence intensity (a.u.)
GGAGTGCAAATTAGTCCGGATTTTACTGAATATTGATAACCGGAGTCACCTAGTGCAG | 3300 fluorescence intensity (a.u.)
GGTAGTACTTAATTAATCACGCGCTAATAGACCGCTCTGTCGGAGTCACCTAGTGCAG | 22600 fluorescence intensity (a.u.)
AGATTAATTAGGCTTAATAGATTCGTCTACGTTTAATACTCGGAGTCACCTAGTGCAG | 20900 fluorescence intensity (a.u.)
AGGGTGATTGACAGGTGGGTCCATCCCCTCACATGCCAGGCGGAGTCACCTAGTGCAG | 64800 fluorescence intensity (a.u.)
ATGATTTTCATCCGTTAGATTTGATGAATAAAGTATGAAGCGGAGTCACCTAGTGCAG | 11100 fluorescence intensity (a.u.)
CTGGAATGAGTGGTGGTTGATTGTTTAGTGTTTACTGTTCCGGAGTCACCTAGTGCAG | 18500 fluorescence intensity (a.u.)
AATTATACAATCAATCAAATACTGAAATTTAAAATTGGTACGGAGTCACCTAGTGCAG | 15800 fluorescence intensity (a.u.)
GATGATGATGGATGCGATTGACTGATGAGACGTCTGCTAACGGAGTCACCTAGTGCAG | 50300 fluorescence intensity (a.u.)
CTCACATGTTAATTACCATCAATGTATTTTACTCTTTTAACGGAGTCACCTAGTGCAG | 16700 fluorescence intensity (a.u.)
ATATAGATTTACGTTGGATTTATACTGATTCTAACCAAATCGGAGTCACCTAGTGCAG | 13600 fluorescence intensity (a.u.)
AGCCCGATAATTAGATTGATTATAGACATGACTACATATACGGAGTCACCTAGTGCAG | 18200 fluorescence intensity (a.u.)
ATTATTGATTTGATGAAACTAATTTAGTATTATAAATATTCGGAGTCACCTAGTGCAG | 34600 fluorescence intensity (a.u.)
AGTAATTTACTTGCTAGCTTGCAACTATTTCTTAGTACATCGGAGTCACCTAGTGCAG | 3460 fluorescence intensity (a.u.)
ACATTTACTTAATTGTAAATATATATTTTGGTAATATATGCGGAGTCACCTAGTGCAG | 9650 fluorescence intensity (a.u.)
AACAAATAAATTACTATTAGAGTAGGATGTTCGGCAAAGTCGGAGTCACCTAGTGCAG | 7390 fluorescence intensity (a.u.)
TCCTTTATTATCTGTAATTGTAAAATCTTCAGATGAACACCGGAGTCACCTAGTGCAG | 6210 fluorescence intensity (a.u.)
TTATTTATCAGTCTGATTTTATATAATGTAATATTATGCACGGAGTCACCTAGTGCAG | 3150 fluorescence intensity (a.u.)
ATAAACTGGAACAGAAGGCCAGGCGGAAATAAACTGGACACGGAGTCACCTAGTGCAG | 6490 fluorescence intensity (a.u.)
